Reference: PubChem BioAssay
Active and inactive are the calls of the source.

What was measured:
Albumin (Bos taurus) = Albumin (Bos taurus) (UniProt P02769); test: bovine serum albumin binders on microarray, profiling panel, artefact control for SMM control protein annotation, biochemical, small-molecule microarray, Alexa647 label, 635/667 nm fluorescence (AID 1118); conditions: BSA-A647 binding, fluorescence 635 nm, higher = more signal;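 also: score merges 667 nm emission intensity and signal-to-noise per printed compound spot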
Albumin (Bos taurus), sequence (P02769 whole entry, looked up): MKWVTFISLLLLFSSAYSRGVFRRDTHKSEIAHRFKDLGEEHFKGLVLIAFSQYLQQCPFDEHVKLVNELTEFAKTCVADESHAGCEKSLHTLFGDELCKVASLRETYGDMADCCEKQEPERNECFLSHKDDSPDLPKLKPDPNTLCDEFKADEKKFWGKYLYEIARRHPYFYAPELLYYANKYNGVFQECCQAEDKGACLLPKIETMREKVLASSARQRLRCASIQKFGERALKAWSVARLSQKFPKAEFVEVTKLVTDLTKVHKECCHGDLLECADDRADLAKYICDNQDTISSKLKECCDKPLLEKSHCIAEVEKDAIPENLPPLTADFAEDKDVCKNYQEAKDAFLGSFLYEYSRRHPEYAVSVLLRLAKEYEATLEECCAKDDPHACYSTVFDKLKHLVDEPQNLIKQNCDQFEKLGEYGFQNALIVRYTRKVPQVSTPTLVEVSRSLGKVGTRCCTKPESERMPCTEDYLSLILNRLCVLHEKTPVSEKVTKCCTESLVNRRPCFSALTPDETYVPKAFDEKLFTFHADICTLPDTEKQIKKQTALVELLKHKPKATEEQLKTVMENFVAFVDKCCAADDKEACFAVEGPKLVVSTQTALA

[1] = small-molecule microarray binders of probe aXIP, primary screen, biochemical, NeuroSMM set, 635/667 nm fluorescence (AID 1119); conditions: higher = more signal, called active from +8 up or from −8 down;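 also: probe is the protein aXip251-270 applied at 1 µg/mL to compound-printed slides; binding of probe to printed compounds measured as 667 nm fluorescence plus signal to noise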
[2] = small-molecule binders of probe aNOTCH3, primary screen, biochemical, small-molecule microarray, 635/667 nm fluorescence (AID 1120); conditions: higher = more signal;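 also: probe is a biotin-tagged antibody raised against NOTCH3 rather than NOTCH3 protein; score merges spot fluorescence near 667 nm with spot signal to noise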
[3] = small-molecule binders of probe aNOTCH2, primary screen, biochemical, small-molecule microarray, 635/667 nm fluorescence (AID 1121); conditions: higher = more signal;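 also: score merges feature fluorescence read at 667 nm with its signal to noise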
[4] = molecular target: Carbonic anhydrase 2 (Homo sapiens) (UniProt P00918); test: CAII small-molecule binders, profiling panel, biochemical, small-molecule microarray, Alexa647-labelled CAII (AID 1122); conditions: CAII-A647 binding fluorescence, higher = more signal
[5] = COS7 lysate on small-molecule microarray, probe aHis, 635 nm (AID 1123); conditions: COS7 cell lysate, fluorescence, higher = more signal;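 also: z-score combines 667nm fluorescence intensity with signal-to-noise per printed compound spot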
[6] = compound binding in COS7 lysate, probe aLAP1, primary screen, cell lysate, small-molecule microarray (AID 1124); conditions: probe aLAP1, fluorescence, higher = more signal;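 also: lysate comes from COS7 cells expressing LAP1 and is applied at 0.3 µg/mL; score merges spot fluorescence near 667 nm with signal-to-noise over triplicate slides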
Sam68 (KHDRBS1) = test: Sam68 small-molecule binders, primary screen, biochemical, small-molecule microarray, 635 nm fluorescence (AID 1125); conditions: small-molecule microarray binding, higher = more signal;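 also: score merges 667 nm channel intensity with signal to noise over triplicate slides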
[7] = tested on: Chordin-like protein 2 (CHRDL2); test: CHRDL2 small-molecule binders, primary screen, biochemical, small-molecule microarray, 635 nm fluorescence (AID 1126); conditions: small-molecule microarray binding, fluorescence 635 nm; higher = more signal;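 also: printed compound slides probed with Chrdl2 protein at 4 µg/mL for 1 h at 4 C; score merges 667 nm emission intensity with signal to noise over three replicate slides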
[8] = molecular target: Concanavalin-A (Canavalia ensiformis) (UniProt P02866); test: ConA small-molecule binders, primary screen, artefact control for SMM control protein annotation, biochemical, small-molecule microarray, Alexa647 label, 635 nm (AID 1127); conditions: ConA-A647 binding fluorescence, higher = more signal;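 also: z combines 667 nm emission intensity with signal-to-noise across three replicate slides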
Concanavalin-A (Canavalia ensiformis), sequence (P02866 whole entry, looked up): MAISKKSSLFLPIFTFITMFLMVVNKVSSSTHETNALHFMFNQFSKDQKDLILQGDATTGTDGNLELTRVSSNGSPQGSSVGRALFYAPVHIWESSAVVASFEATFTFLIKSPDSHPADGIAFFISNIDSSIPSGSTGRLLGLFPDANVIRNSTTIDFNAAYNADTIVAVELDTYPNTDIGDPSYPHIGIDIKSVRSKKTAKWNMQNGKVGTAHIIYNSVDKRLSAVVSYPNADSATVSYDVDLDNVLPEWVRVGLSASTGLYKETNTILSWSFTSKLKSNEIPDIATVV

[9] = anti-His antibody binders, primary screen, artefact control for SMM control protein annotation, biochemical, small-molecule microarray, 635 nm fluorescence (AID 1128); conditions: anti-His Alexa647 antibody binding, higher = more signal;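 also: score merges feature fluorescence with signal-to-noise for each printed compound spot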
[10] = tested on: Human papillomavirus type 1a E7 protein (residues 1-88); test: HPV1a E7 small-molecule binders, primary screen, biochemical, small-molecule microarray, residues 1-88, 635 nm (AID 1129); conditions: small-molecule microarray binding, fluorescence 635 nm; higher = more signal
[11] = molecular target: Focal adhesion kinase 1 (Homo sapiens) (UniProt Q05397); test: small-molecule microarray binders of FAK, primary screen, biochemical, 635/667 nm fluorescence, BSA, DTT (AID 1130); conditions: PTK2 binding, 635 nm fluorescence, higher = more signal;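 also: composite of spot emission at 667 nm and signal to noise over triplicate slides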
Focal adhesion kinase 1 (Homo sapiens), sequence (Q05397 whole entry, looked up): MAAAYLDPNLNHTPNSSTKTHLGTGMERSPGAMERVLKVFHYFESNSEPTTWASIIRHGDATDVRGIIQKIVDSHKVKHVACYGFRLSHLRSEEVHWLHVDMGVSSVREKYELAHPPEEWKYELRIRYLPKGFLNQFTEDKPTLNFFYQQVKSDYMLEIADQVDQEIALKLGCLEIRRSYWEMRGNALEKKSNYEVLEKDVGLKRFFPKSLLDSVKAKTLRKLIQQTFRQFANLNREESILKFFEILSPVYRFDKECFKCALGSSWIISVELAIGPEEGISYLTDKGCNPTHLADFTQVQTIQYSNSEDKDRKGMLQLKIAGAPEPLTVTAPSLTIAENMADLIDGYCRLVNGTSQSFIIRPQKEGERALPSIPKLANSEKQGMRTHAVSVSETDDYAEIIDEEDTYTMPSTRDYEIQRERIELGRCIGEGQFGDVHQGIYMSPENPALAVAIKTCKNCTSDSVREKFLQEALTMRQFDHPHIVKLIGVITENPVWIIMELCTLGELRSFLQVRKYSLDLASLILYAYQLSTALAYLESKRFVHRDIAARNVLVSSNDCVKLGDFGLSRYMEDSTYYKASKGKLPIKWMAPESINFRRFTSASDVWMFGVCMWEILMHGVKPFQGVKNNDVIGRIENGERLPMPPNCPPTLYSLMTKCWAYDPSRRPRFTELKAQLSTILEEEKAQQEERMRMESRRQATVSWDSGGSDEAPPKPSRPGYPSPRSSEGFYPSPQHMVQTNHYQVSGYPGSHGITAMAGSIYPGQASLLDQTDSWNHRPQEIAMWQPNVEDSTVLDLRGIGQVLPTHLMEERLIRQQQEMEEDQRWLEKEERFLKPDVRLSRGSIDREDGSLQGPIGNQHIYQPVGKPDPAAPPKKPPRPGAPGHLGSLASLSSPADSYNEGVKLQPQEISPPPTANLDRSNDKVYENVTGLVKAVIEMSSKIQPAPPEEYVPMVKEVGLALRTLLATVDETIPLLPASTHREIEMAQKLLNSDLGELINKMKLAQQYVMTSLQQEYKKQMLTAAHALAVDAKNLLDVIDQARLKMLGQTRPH

[12] = tested on: Fibrinogen (Alexa647-labelled); test: fibrinogen binders on compound microarrays, profiling panel, artefact control for SMM control-protein annotation, biochemical, small-molecule microarray, 635/667 nm fluorescence (AID 1131); conditions: fibrinogen-A647 binding fluorescence, higher = more signal;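 also: z-score merges 667 nm fluorescence with per-spot signal-to-noise over triplicate slides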
[13] = molecular target: Follistatin (Homo sapiens) (UniProt P19883); test: follistatin binders on small-molecule microarrays, primary screen, biochemical, small-molecule microarray, 635/667 nm fluorescence (AID 1132); conditions: FST binding, 635 nm fluorescence, higher = more signal
Follistatin (Homo sapiens), sequence (P19883 whole entry, looked up): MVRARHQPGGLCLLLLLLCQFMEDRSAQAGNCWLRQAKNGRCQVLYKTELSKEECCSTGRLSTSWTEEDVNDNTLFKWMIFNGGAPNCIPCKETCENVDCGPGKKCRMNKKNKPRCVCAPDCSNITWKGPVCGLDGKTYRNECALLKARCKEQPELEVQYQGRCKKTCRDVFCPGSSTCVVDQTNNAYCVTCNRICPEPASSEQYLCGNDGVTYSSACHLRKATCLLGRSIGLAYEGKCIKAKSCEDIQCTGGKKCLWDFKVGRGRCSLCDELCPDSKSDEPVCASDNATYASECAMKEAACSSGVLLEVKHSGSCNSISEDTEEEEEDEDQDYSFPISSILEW

[14] = molecular target: Fibroblast growth factor 2 (Homo sapiens) (UniProt P09038); test: FGF2 binders on small-molecule microarrays, primary screen, biochemical, small-molecule microarray, 635/667 nm fluorescence (AID 1133); conditions: small-molecule microarray binding, FGF2, fluorescence 635/667; higher = more signal
Fibroblast growth factor 2 (Homo sapiens), sequence (P09038 whole entry, looked up): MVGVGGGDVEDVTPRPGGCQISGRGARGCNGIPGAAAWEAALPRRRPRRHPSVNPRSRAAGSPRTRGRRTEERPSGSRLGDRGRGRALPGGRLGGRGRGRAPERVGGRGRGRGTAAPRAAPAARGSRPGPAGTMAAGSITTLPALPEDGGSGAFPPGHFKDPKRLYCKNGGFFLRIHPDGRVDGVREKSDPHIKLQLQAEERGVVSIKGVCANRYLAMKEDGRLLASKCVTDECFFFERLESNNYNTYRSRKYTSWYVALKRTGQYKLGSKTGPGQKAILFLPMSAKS

[15] = mitochondrial membrane potential change in A549 cells, profiling panel, cell-based, JC-1 fluorescence, basal, 24 h, 100 nL (AID 1138); conditions: higher = more signal;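 also: A549 lung adenocarcinoma cells under basal conditions with no added stimulus; test concentration not given here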
Lefty1 = Lefty1 binders on small-molecule microarrays, primary screen, biochemical, small-molecule microarray, 635/667 nm fluorescence (AID 1139); conditions: small-molecule microarray binding, fluorescence 635/667; higher = more signal
[16] = tested on: wheat germ agglutinin (Triticum aestivum), Alexa647-labelled; test: wheat germ agglutinin binders on compound microarrays, profiling panel, artefact control for SMM control-protein annotation, biochemical, small-molecule microarray, 635/667 nm fluorescence (AID 1140); conditions: WGA-A647 binding, 635 nm fluorescence, higher = more signal;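 also: score merges 667 nm feature emission with signal to noise over triplicate slides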
[17] = molecular target: Luciferin 4-monooxygenase (Photinus pyralis) (UniProt P08659); test: firefly luciferase enzyme inhibitors, primary screen, biochemical, luminescence, purified enzyme, 2006 set (AID 1141); conditions: SteadyGlo luminescence, 30 min, higher = more signal, called active from +8 up or from −8 down;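 also: cell-free assay with purified firefly luciferase at 100 ng per well in PBS; test concentration not given here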
Luciferin 4-monooxygenase (Photinus pyralis), sequence (P08659 whole entry, looked up): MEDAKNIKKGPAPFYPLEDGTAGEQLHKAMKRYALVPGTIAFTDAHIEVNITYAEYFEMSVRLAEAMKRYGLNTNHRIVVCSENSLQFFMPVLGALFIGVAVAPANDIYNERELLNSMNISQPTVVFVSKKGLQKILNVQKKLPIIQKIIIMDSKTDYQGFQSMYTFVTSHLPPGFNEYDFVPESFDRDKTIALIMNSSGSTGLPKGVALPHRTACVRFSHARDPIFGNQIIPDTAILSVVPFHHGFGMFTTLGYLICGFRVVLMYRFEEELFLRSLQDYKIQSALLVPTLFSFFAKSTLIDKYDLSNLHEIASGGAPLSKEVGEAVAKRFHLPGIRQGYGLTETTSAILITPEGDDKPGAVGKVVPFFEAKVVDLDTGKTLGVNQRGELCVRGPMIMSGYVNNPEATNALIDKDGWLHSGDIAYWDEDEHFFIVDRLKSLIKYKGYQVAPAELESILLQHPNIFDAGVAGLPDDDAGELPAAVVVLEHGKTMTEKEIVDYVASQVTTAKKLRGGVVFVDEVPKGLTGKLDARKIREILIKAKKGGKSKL

Which composite z-score (Albumin (Bos taurus)) does the source give for `C[C@]1(C(=O)NCC(F)(F)F)c2ccccc2C(=O)N(Cc2cc(C(F)(F)F)cc(C(F)(F)F)c2)[C@H]1c1ccc(CO)cc1` here?
Its composite z-score is 0.154.

And the composite Z-score [1]?
The composite Z-score was 0.196 (inactive).

And the composite z-score [2]?
The composite z-score was -0.154.

And the composite z-score [3]?
The composite z-score was -0.0226.

And the composite z-score [4]?
The composite z-score was 0.306.

What about the composite z-score [5] of the same molecule?
The composite z-score was 1.11.

And the composite z-score [6]?
Its composite z-score is 0.108.

What about the composite z-score (Sam68 (KHDRBS1)) of the same molecule?
The composite z-score was 0.1.

And the composite z-score [7]?
The composite z-score was -0.404.

And the composite z-score [8]?
Its composite z-score is -0.522.

And the composite z-score [9]?
Its composite z-score is 0.0266.

What about the composite z-score [10] of the same molecule?
Its composite z-score is 0.416.

And the composite z-score [11]?
Its composite z-score is 0.0715.

And the composite z-score [12]?
Its composite z-score is 0.412.

What about the composite z-score [13] of the same molecule?
Its composite z-score is -0.0478.

What about the composite z-score [14] of the same molecule?
The composite z-score was 0.292.

And the z-score [15]?
Its z-score is 1.23.

What about the composite z-score (Lefty1) of the same molecule?
Its composite z-score is -0.541.

And the composite z-score [16]?
Its composite z-score is -0.174.

And the z-score [17]?
The z-score was -1.17 (inactive).

For `COCCOC(=O)N1C(=O)[C@@]2(c3cc(C#CC4=CCCCC4)ccc31)[C@H](C(=O)N1CCCCCCC1)[C@H]1C(=O)O[C@H](c3ccccc3)[C@H](c3ccccc3)N1[C@@H]2c1ccccc1OCCO`, which composite z-score (Albumin (Bos taurus)) is on record?
Its composite z-score is 0.321.

And the composite Z-score [1]?
The composite Z-score was 0.496 (inactive).

And the composite z-score [2]?
The composite z-score was 0.733.

What about the composite z-score [3] of the same molecule?
Its composite z-score is 0.0596.

What about the composite z-score [4] of the same molecule?
The composite z-score was 0.522.

And the composite z-score [5]?
The composite z-score was 1.58.

And the composite z-score [6]?
The composite z-score was 1.2.

What about the composite z-score (Sam68 (KHDRBS1)) of the same molecule?
Its composite z-score is 1.3.

What about the composite z-score [7] of the same molecule?
The composite z-score was 0.6.

What about the composite z-score [8] of the same molecule?
The composite z-score was 1.11.

What about the composite z-score [9] of the same molecule?
Its composite z-score is 0.316.

And the composite z-score [10]?
The composite z-score was 1.19.

What about the composite z-score [11] of the same molecule?
The composite z-score was 0.391.

What about the composite z-score [12] of the same molecule?
The composite z-score was 0.461.

And the composite z-score [13]?
Its composite z-score is 1.42.

And the composite z-score [14]?
The composite z-score was 0.679.

And the z-score [15]?
The z-score was -1.

And the composite z-score (Lefty1)?
The composite z-score was 1.01.

And the composite z-score [16]?
Its composite z-score is 0.275.

What about the z-score [17] of the same molecule?
The z-score was 0.104 (inactive).

For `COCCCNC(=O)[C@@]1(Cc2ccccc2I)c2ccccc2C(=O)N(Cc2ccccc2OC)[C@H]1c1ccc(CO)cc1`, which composite z-score (Albumin (Bos taurus)) is on record?
Its composite z-score is -0.685.

And the composite Z-score [1]?
The composite Z-score was 0.0679 (inactive).

What about the composite z-score [2] of the same molecule?
The composite z-score was -0.134.

What about the composite z-score [3] of the same molecule?
Its composite z-score is -0.14.

And the composite z-score [4]?
The composite z-score was 0.542.

What about the composite z-score [5] of the same molecule?
Its composite z-score is 2.31.

And the composite z-score [6]?
Its composite z-score is -0.143.

What about the composite z-score (Sam68 (KHDRBS1)) of the same molecule?
The composite z-score was 0.614.

What about the composite z-score [7] of the same molecule?
Its composite z-score is -1.82.

And the composite z-score [8]?
The composite z-score was 0.911.

What about the composite z-score [9] of the same molecule?
The composite z-score was 3.03.

And the composite z-score [10]?
The composite z-score was 1.18.

What about the composite z-score [11] of the same molecule?
Its composite z-score is 0.0958.

What about the composite z-score [12] of the same molecule?
Its composite z-score is 0.198.

What about the composite z-score [13] of the same molecule?
Its composite z-score is -0.268.

And the composite z-score [14]?
The composite z-score was -0.39.

What about the z-score [15] of the same molecule?
The z-score was 1.93.

And the composite z-score (Lefty1)?
The composite z-score was -1.26.

And the composite z-score [16]?
Its composite z-score is 0.214.

What about the z-score [17] of the same molecule?
Its z-score is -0.773 (inactive).

For `C=C(C(=O)CC[C@@H](OC(=O)c1cccnc1)c1cccc(OCCO)c1)C(C)C`, which composite z-score (Albumin (Bos taurus)) is on record?
The composite z-score was -0.176.

What about the composite Z-score [1] of the same molecule?
The composite Z-score was 0.437 (inactive).

And the composite z-score [2]?
The composite z-score was 0.0286.

What about the composite z-score [3] of the same molecule?
Its composite z-score is -0.141.

What about the composite z-score [4] of the same molecule?
Its composite z-score is 0.14.

What about the composite z-score [5] of the same molecule?
The composite z-score was -0.588.

And the composite z-score [6]?
Its composite z-score is 1.3.

What about the composite z-score (Sam68 (KHDRBS1)) of the same molecule?
Its composite z-score is -0.588.

What about the composite z-score [7] of the same molecule?
Its composite z-score is -0.114.

What about the composite z-score [8] of the same molecule?
The composite z-score was 0.297.

And the composite z-score [9]?
The composite z-score was 0.317.

What about the composite z-score [10] of the same molecule?
Its composite z-score is -0.4.

And the composite z-score [11]?
Its composite z-score is -0.896.

And the composite z-score [12]?
The composite z-score was 0.496.

What about the composite z-score [13] of the same molecule?
Its composite z-score is 0.866.

What about the composite z-score [14] of the same molecule?
Its composite z-score is 1.33.

And the z-score [15]?
The z-score was 0.313.

And the composite z-score (Lefty1)?
The composite z-score was 1.13.

And the composite z-score [16]?
Its composite z-score is 0.386.

And the z-score [17]?
Its z-score is -0.128 (inactive).

For `COCCCNC(=O)[C@]1(Cc2ccccc2N=[N+]=[N-])N=C(c2ccc(OCCCO)cc2)O[C@@H]1c1ccccc1`, which composite z-score (Albumin (Bos taurus)) is on record?
Its composite z-score is 0.894.

And the composite Z-score [1]?
Its composite Z-score is 0.522 (inactive).

And the composite z-score [2]?
The composite z-score was 0.619.

What about the composite z-score [3] of the same molecule?
Its composite z-score is 0.308.

And the composite z-score [4]?
The composite z-score was 0.304.

And the composite z-score [5]?
The composite z-score was 2.85.

And the composite z-score [6]?
Its composite z-score is 0.536.

What about the composite z-score (Sam68 (KHDRBS1)) of the same molecule?
Its composite z-score is 1.3.

And the composite z-score [7]?
The composite z-score was -0.586.

What about the composite z-score [8] of the same molecule?
Its composite z-score is 1.11.

What about the composite z-score [9] of the same molecule?
The composite z-score was 2.96.

And the composite z-score [10]?
Its composite z-score is 1.24.

What about the composite z-score [11] of the same molecule?
Its composite z-score is 1.05.

What about the composite z-score [12] of the same molecule?
Its composite z-score is 0.977.

And the composite z-score [13]?
The composite z-score was 1.25.

And the composite z-score [14]?
Its composite z-score is 0.94.

And the z-score [15]?
Its z-score is 2.2.

And the composite z-score (Lefty1)?
The composite z-score was -0.252.

And the composite z-score [16]?
The composite z-score was 1.3.

What about the z-score [17] of the same molecule?
Its z-score is -1.9 (inactive).
